Assay outcomes: PubChem, National Center for Advancing Translational Sciences (NCATS)
A selection: hits, their analogues and other compounds. The true share with any hit is near 9.5%.
RE007 growth inh: less growth of the S. pombe RE007 Vpr strain; S. pombe RE007 Vpr strain, BacTiter-Glo ATP luminescence, 24 h; 360,000 tested, 0.21% active; Potency, µM (series often up to 92.2 µM), for the others: top-dose activity change, negative = less growth, actives largely listed as inhibitors; active = well fitted falling curve with a large enough effect; inconclusive = small, poorly fitted or top-dose-only effect; inactive = no such curve, though single readings can be large or run the other way; also: % is scaled to controls: 0 for no effect and ±100 for the full control effect; nearly all actives have a fitted effect of over 50% in size
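Fission yeast strain RE007, carrying one chromosomally integrated HIV-1 vpr copy, was seeded at OD 0.01 in PMG+AL medium with 23 nL pinned compound. After 24 h at 30 °C and 99% humidity, viability was read by BacTiter-Glo luminescence.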
NS1 inh: inhibitors of influenza NS1 protein function. Potency, µM (highest dose often 46.1 µM), for the others: at the highest dose activity, positive = more growth. 270,000 tested, 0.4% active; calls by dose curve; also: actives are rising curves; nearly all actives have a fitted effect of over 50% in size
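A cell-based growth assay was used: compounds that relieve NS1-induced slow growth of budding yeast raise OD600. Assay medium was yeast nitrogen base with ammonium sulphate and -URA supplement, pH 6.0, with 2% galactose.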
Pf growth 48h: inhibits P. falciparum growth in the first generation, 48 h; P. falciparum luciferase growth in erythrocytes, 48 h; Potency, µM (series often up to 28.7 µM), without a hit: top-dose activity change, negative = inhibition, most hits filed as inhibitors; 310,000 tested, 5.9% active; also: % is scaled to controls: 0 for no effect and ±100 for the full control effect
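Compounds are pin-transferred into medium, infected erythrocytes (2% hematocrit, 0.1% parasitemia final) are added, and plates sit one parasite generation at 37 C in 5% CO2. Detection reagent is then added and luminescence measured.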
Pf growth 96h: P. falciparum growth inhibition at 96 hour, primary screen for plastid delayed-death inhibitors; AID 504834; Potency, µM (top dose mostly 28.7 µM), for the others: at the highest dose activity change, negative = inhibition, most hits filed as inhibitors; P. falciparum luciferase reporter growth, 96 h; 320,000 tested, 6.9% active; also: % is scaled to controls: 0 for no effect and ±100 for the full control effect
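Two-generation exposure (96 h) targets delayed-death phenotype. Reporter parasites carrying integrated firefly luciferase, in red cells at 2% hematocrit and 0.05% parasitemia final, kept at 37 C, 5% CO2; luminescence loss indicates inhibition.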
SARS PLpro yeast: SARS-CoV PLP inhibition in yeast. Potency, µM (series often up to 32.9 µM), for inactives: at the top dose activity, positive = growth rescue, actives largely listed as activators. AID 485353. 330,000 tested, 0.19% active. S. cerevisiae expressing SARS-CoV PLpro, growth rescue; calls by dose curve; also: 0% is about no effect; nearly all actives have a fitted effect of over 55% in size
An asterisk follows results filed as active; i = inactive; ? = inconclusive; · = not tested or not shown; [ ] = dose if it differs, or a comment. Unless noted, calls follow the shape of the dose curve; as a rule, active = well fitted inhibition curve with a large enough effect; inconclusive = small, poorly fitted or top-dose-only effect, or another doubt; inactive = no such curve, though single readings can be large or run the other way. Potency is read from the fitted curve at half-maximal effect.

SMILES | RE007 growth inh | NS1 inh | Pf growth 48h | Pf growth 96h | SARS PLpro yeast
c1ccc(CNc2c3c(nc4ccccc24)CCC3)cc1 | ? | 4.0% | ? | -14.2% | -0.2%
COc1ccc(/C(C)=N/NC(=O)c2ccc(N(C)C)cc2)cc1 | -13.5% | -46.0% | ? | 0.586µM* | -17.4%
C/C(=N\NC(=O)c1ccc([N+](=O)[O-])c(C)c1)c1ccccc1Cl | 4.9% | -9.1% | 18.9% | 30.2% | -10.1%
O=[N+]([O-])c1ccc(N2CCCCC2)cc1NCCOc1ccccc1 | -7.1% | 11.6% | 24.7% | 13.1µM* | 15.4%
O=C(Nc1cccc(S(=O)(=O)NCc2ccco2)c1)c1cc(-c2ccc(F)cc2)nc2ccccc12 | -0.1% | ? | -23.3% | 11.7µM* | -3.2%
CN1CCN(c2ccc(S(=O)(=O)N3CCCCC3)cc2NC(=O)/C=C/c2ccc(OC(F)F)cc2)CC1 | 3.9% | · | 9.28µM* | 7.38µM* | -1.3%
OCCCNc1nc(-c2ccc(Cl)cc2)nnc1-c1ccc(Br)cc1 | -21.2% | -37.1% | -29.8% | ? | -83.8%
FC(F)(F)c1ccc(C2[C@H]3CN(Cc4cccnc4)[C@H](c4ccccc4)C34CC2(c2cccnc2)C4)cc1 (some centres not stated) | -10.7% | -41.4% | 1.85µM* | 1.47µM* | -14.6%
CCc1cc2c(=O)c(-c3cscn3)coc2c(CN(C)C)c1O | 13.6% | 5.5% | 11.7µM* | ? | -16.1%
CCN1CCN(CCCN(Cc2ccco2)C(=S)Nc2ccccc2Cl)CC1 | 5.8% | · | 33.7% | 1.85µM* | -3.0%
CCCCCOP(=O)(c1ccccc1)c1ccccc1 | -1.5% | -4.7% | 11.7µM* | 9.28µM* | -0.9%
COc1ccc(-c2nc(NC(=O)Cn3cnnn3)sc2C)cc1 | -1.4% | · | 21.8% | 40.0% | 0.0%
CC(NC(=O)CCC(=O)c1ccccc1)c1ccc(F)cc1 (configuration not stated) | 0.3% | · | ? | ? | -1.5%
CC1CCN(c2nc(CN3CCCCC3)nc3scc(-c4ccccc4)c23)CC1 | 5.5% | -18.0% | 2.33µM* | 1.47µM* | -12.9%
COc1cc(Br)cc(CNc2ccc(F)c([N+](=O)[O-])c2)c1O | -3.2% | -10.5% | 4.6% | -10.0% | -4.6%
CC(C)(C)S(=O)(=O)N1C[C@@H]2CC/C=C\C/C=C\2[C@H]1CCO | -5.4% | · | · | · | ·
CCN1CCN(c2ccc(S(=O)(=O)N3CCCCC3)cc2NC(=O)/C=C/c2ccc(OC(F)F)cc2)CC1 | 27.7% | · | 9.28µM* | 4.15µM* | 0.0%
CCOc1ccccc1N1CC(C(=O)N(Cc2nnc(-c3ccccc3Cl)o2)C2CC2)CC1=O (configuration not stated) | 2.1% | · | ? | 9.28µM* | -5.0%
CCCCC(CC)CNC(=O)c1cccs1 (configuration not stated) | -23.4% | -69.1% | 5.22µM* | 4.65µM* | -53.8%
[O-]C1=N[N+](=C(c2ccccc2)c2ccccc2)C1 | -15.3% | · | · | · | ·
COC(=O)c1cnc(SCC(=O)c2ccccc2)n1C | · | 0.9% | 153.8% | 345.9% | -1.9%
N#CC1(NC(=O)CSc2nc3ccc([N+](=O)[O-])cc3s2)CCCCC1 | -6.5% | · | 5.22µM* | ? | 2.3%
Cc1cccc(OCC(O)CN2CCN(c3ccccn3)CC2)c1C (configuration not stated) | -12.0% | -11.4% | 34.8% | 44.7% | 9.1%
O=C1C(=C(I)I)c2ccccc2-c2ccccc21 | 14.1µM* | · | · | · | ·
COc1cc(C(=O)NCC(c2cccs2)N2CCOCC2)c([N+](=O)[O-])cc1OC (configuration not stated) | -7.1% | · | 1.8% | 0.8% | -0.1%
SMILES | RE007 growth inh | NS1 inh | Pf growth 48h | Pf growth 96h | SARS PLpro yeast
CNS(=O)(=O)c1ccc(OC)c(-c2nnc3c4ccccc4c(C)nn23)c1 | -2.5% | 4.0% | ? | ? | -3.2%
CC(NC(=O)c1cc2cc(F)ccc2[nH]1)c1ccccc1 (configuration not stated) | -18.7% | -46.9% | -3.7%[0.00184 µM] | ? | -3.8%
CCOc1cc(N2CCOCC2)c(OCC)cc1NC(=O)c1ccc(S(=O)(=O)N2CC(C)OC(C)C2)cc1 (configuration not stated) | -5.0% | · | · | · | ·
CCSc1ccc(/C(N)=N/OC(=O)c2cccs2)cn1 | 4.7% | -16.6% | 91.4% | 98.9% | 16.1%
CCN1CCN(c2ccc(S(=O)(=O)N3CCCCC3)cc2NC(=O)/C=C/c2cccc(OC)c2OC)CC1 | 3.0% | -8.4% | 0.0% | ? | 0.1%
CCn1c(CCC(=O)Nc2cc(F)ccc2C)nc2cc(S(=O)(=O)N(C)C)ccc21 | 15.5% | -5.8% | ? | -3.4% | 7.7%
CN1C[C@@H]2C(c3ccccc3)C3(c4cccnc4)CC2(C3)[C@H]1c1ccccc1 (some centres not stated) | -10.6% | 11.1% | 11.7µM* | 11.7µM* | -5.1%
